Many of the other results were omitted from the sample, so hits are more common in it than they were.
Pf Dd2 inh: Plasmodium falciparum Dd2 growth inhibition; Potency, µM (series often up to 28.9 µM), for the others: at the highest dose activity, negative = inhibition, usual class: inhibitors; 120,000 tested, 4.3% active; P. falciparum Dd2 growth, SYBR Green, 72 h; active means well fitted inhibition curve with a large enough effect;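 further: plate controls were DMSO vehicle for no effect and reference drug for full effect; nearly all actives have a fitted effect of over 65% in size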
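Readout: SYBR Green fluorescence, 485 nm excitation, 535 nm emission, after ~16 h lysis at 37C. Before that, Dd2-infected red cells (2.5% hematocrit) grew 72 h with compound, 29 uM top final concentration.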
The depositor's hits bear a star; i = inactive; [ ] = remark or other dose. Potency means the concentration at half of the fitted maximal effect.

SMILES	Pf Dd2 inh
COc1ccc(NC(=O)CSc2nc3ccccc3n2CC(=O)Nc2cccc(C)c2C)cc1	2%
Cc1ccc(S(=O)(=O)N2CC(c3nc(-c4ccncc4)no3)C2)cc1Cl	-24%
O=C(CSCc1ccc(F)cc1)N1CCc2c([nH]c3ccccc23)C1c1ccc(Cl)cc1 (centres undefined)	-9%
CCOc1ccc(C(=O)N2CC(C(=O)NCCc3ccncc3)C3(CCOCC3)C2)cc1 (centres undefined)	-2%
CCOc1cc(C(=O)Nc2ccc(-c3cn4cccnc4n3)cc2)cc(OCC)c1OCC	-17%
Cc1cccc(NC(=O)Cn2c(=O)n(Cc3ccc(C(=O)NCc4ccc5c(c4)OCO5)cc3)c(=O)c3ccccc32)c1	4µM*
Cc1cc(C)c(Cn2c3ccccc3c3cnn(CC(=O)NCc4ccccn4)c(=O)c32)c(C)c1	10µM*
COc1ccc(NC(=O)N2CCc3nnc(C4CC4)n3CC2)cc1	4%
O=C(c1cc2ccc3cccnc3c2[nH]1)N1CCCCC1	7%
Cc1cc(=O)n(CC(=O)N[C@H](c2ccccn2)C2CC(O)C2)nc1C (some centres undefined)	-15%
CC1=C[C@@H](CN2CCC[C@H]2CO)[C@H](C(C)C)C[C@H]1Cc1nnc(-c2ccc(N(C)C)cc2)o1	1.4µM*
O=C(Cn1nc2n(c1=O)CCCC2)Nc1cccc(Br)c1	50%
CCN1C(=O)c2ccccc2Sc2ccc(NC(=O)c3ccc(C#N)cc3)cc21	23%
COc1ccc(-c2c(C)c3ccc(O)c(CN4CCCCC4C)c3oc2=O)cc1OC (centres undefined)	11µM*
CCC(=O)N1CCC(n2c(C)cnc2C2CC2)CC1	17%
CNC(=O)CCn1ncc2cc(OCc3ccccc3-c3cnc(OC)nc3)ccc21	i
CN(C)c1ccc(-c2nnc([C@H]3CCN(C(=O)CCC(=O)O)C3)o2)cc1	-29%[44.1 µM]
O=C(O)C1CCc2nnc(C3CCN(C(=O)c4ccc(F)cc4)C3)n21 (centres undefined)	10%
COCCn1c(SCC(=O)c2c[nH]c3ccccc23)nc2cc(C(=O)NC(C)C)ccc2c1=O	-16%
COc1ccc(OC)c(S(=O)(=O)N2CCn3c(nn(CC4CC4)c3=O)C2)c1	-12%
Cc1ccc2c(C(=O)N3CCN(C(C)C)CC3)cc(NC(=O)C(C)C)cc2n1	9%
COc1cccc(N2C(=O)NC(=NC3CCCCC3)C23CCCN(CC2CCCCC2)C3)c1 (centres undefined)	13µM*
CC(C)NC(=O)c1cc2c(Cl)nc3ccccc3c2s1	3%
COc1ccc(-c2noc(-c3nnn4c3COC(c3ccc(C)cc3C)C4)n2)cc1OC (centres undefined)	i
Cc1ccc(NC(=O)c2oc3ccc(S(=O)(=O)N(C)C4CCCCC4)cc3c2C)c(C)c1	i
SMILES	Pf Dd2 inh
CC1=C(C(=O)Nc2cccnc2)C(c2ccc(Cl)cc2)n2nc(-c3ccccc3)nc2N1 (centres undefined)	i
COCCN1C(=O)c2ccccc2C(C(=O)NC2CCCCC2)C12CCCC2 (centres undefined)	-1%
Cc1nccn1CCNC(=O)CCC[C@H]1NC[C@@H]2C[C@H]1CN(Cc1ccccc1)C2	3.5µM*
CC1=C(C(=O)OC(C)C)C(c2cccc(F)c2)N2C(CC(=O)NCc3ccco3)=CSC2=N1 (centres undefined)	-16%
CCc1ccc(NC(=O)C2CCN(S(=O)(=O)c3c(C)noc3/C=C/c3cccs3)CC2)cc1	13µM*
Cc1noc(C)c1[S+](=O)([O-])N1CCC2(Cc3ccccc3NC2=O)C1 (centres undefined)	4%
O=C(Cc1ccccc1)NCC1CN(Cc2ccncc2Cl)CC12CN(c1ccccc1)C2 (centres undefined)	11µM*
O=C(O)C1=NOC2CN(C(=O)C3CCCCC3)CC12 (centres undefined)	-7%[44.1 µM]
CN1CCC2(CC1)CN(C(=O)CCc1ccccc1)Cc1ccccc1O2	1µM*
CCOc1ccc(NC(=O)N2CCc3cc(OC)c(OC)cc3C2CNC(=O)NC(C)C)cc1 (centres undefined)	-3%
Cc1cccc(C(=O)N2C[C@@H](Oc3ccccc3)C[C@H]2C(=O)NC2CC2)c1	3%
COc1ccc(C(=O)Nc2ccc([C@@H](O)[C@H]3COCC(=O)N3Cc3ccccc3F)cc2)cc1	i
CSc1cccc(NC(=O)N[C@H]2CCN3C(=O)[C@H](CC4CCCCC4)NC(=O)[C@@H]3C2)c1	i
COc1ccc(CNc2oc(COc3cccc(C)c3)nc2C#N)cc1	0%
CCNC(=O)N1CC(Oc2ccccc2-c2nc(-c3cnccn3)no2)C1	-26%
CCN(CC)c1cc(C)c2cc(NC(=O)c3cccc(OC)c3OC)ccc2n1	-27%
COc1ccc(N2CCN(c3cc(C)nc4nc(-c5ccc(C)cc5)nn34)CC2)cc1	-10%
COc1ccc(-c2cc(N3CCC(NC(=O)c4ccc(F)cc4Cl)CC3)n[nH]2)cc1	i
COc1cccc(CNC(=O)Cn2c(=O)oc3cc(S(=O)(=O)N4CCC(C)CC4)ccc32)c1	-5%
c1cc2nnc(C3CC3)n2nc1N1CCCC1	19%
NC(=O)C1CCN(C(=O)c2ccc3c(c2)N(Cc2cccc(Cl)c2)C(=O)c2ccccc2S3(=O)=O)CC1	22%

Screens (PubChem)
